Consider 40 compounds from PubChem BioAssay (NCATS).

Inconclusive results are not listed. Calls of active or inactive are those of the source. Calls follow the shape of the dose curve; as a rule, active = well fitted cell-killing curve with a large enough effect; inconclusive = small, poorly fitted or top-dose-only effect, or effect the other way; inactive = flat fitted curve, though single readings scatter.
% is scaled to controls: 0 for no effect and ±100 for the full control effect.

This experiment is described as follows: Cell Viability - HUV-EC-C (AID 542). Also: nearly all actives have a fitted effect of over 35% in size. Conditions: HUV-EC-C endothelial cell viability, qHTS; series mostly up to 92.2 µM; activity change, negative = cytotoxicity: at the top concentration. The text has this:
NIH Chemical Genomics Center [NCGC]
NIH Molecular Libraries Screening Centers Network [MLSCN]
National Institutes of Environmental Health Sciences [NIEHS]
National Toxicology Program [NTP]
We have developed a 1536-well cell-based assay for quantitative high throughput screening (qHTS) against a number of cell lines to determine in vitro cytotoxicity of small molecules. This particular assay uses the HUV-EC-C cell line which is derived from normal human vascular endothelial cells.
NCGC Assay Protocol Summary:
The CellTiter-Glo luminescent cell viability assay (Promega) is a homogeneous method to measure the number of viable cells in culture. The end point readout of this assay is based on quantitation of intracellular ATP, an indicator of metabolic activity, using the luciferase reaction. Luciferase catalyzes the oxidation of beetle Luciferin to oxyluciferin and light in the presence of ATP. The luminescent signal is proportional to amount of ATP present.
Using the CellTiter-Glo luminescent cell viability assay, the amount of cellular ATP was measured in the HUV-EC-C cell line with complete culture medium following compound treatment for 40 hours. The assay was performed in opaque white Kalypsys 1536-well plates. In the screen, tamoxifen and doxorubicin were used as positive controls. Library compounds were measured for their ability to cause acute toxicity in the cell line, as reflected by a decrease in intracellular ATP levels, in a concentration-dependent manner. […] AC50 values were determined from concentration-response data modeled with the standard Hill equation.
qHTS protocol for CellTiter Glo HUV-EC-C cellular assay
[Step] [Parameter] [Value] [Description]
1. Reagent; 5 uL; 1000 HUV-EC-C cells/well
2. Time; 5 hr; 37 °C incubation
4. Controls; 23 nL; Tamoxifen 0.34 uM to 100 uM & Doxorubicin 0.02 nM to 100 uM
5. Time; 40 hr; 37 °C incubation
6. Reagent; 5 uL; CellTiter Glo reagent
7. Time; 20 min; Room Temperature
8. Detection; Luminescence; Viewlux plate reader
Keywords: cell viability, cytotoxicity, HUV-EC-C cell line, luminescence, NTPHTS, NTPHTS_NCGC, NIEHS, EPA, DSSTox, MLSMR, MLSCN, NIH Roadmap, qHTS, NCGC
Regarding `Clc1cccc(Cl)c1Cl`, the “activity change, negative = cytotoxicity” value is -3.13% (inactive).

As for `COC(=O)c1ccccc1N`, the “activity change, negative = cytotoxicity” value is 2.23% (inactive).

In the case of `O=C(Cl)c1ccccc1F`, the “activity change, negative = cytotoxicity” value was 1.13% (inactive).

`Nc1ccc([N+](=O)[O-])cc1[N+](=O)[O-]`: the “activity change, negative = cytotoxicity” value is 23.6% (inactive).

Regarding `Cc1ccc(N)cc1N`, the “activity change, negative = cytotoxicity” value is -8.94% (inactive).

Regarding `CC(C)[C@]12CC(=O)[C@H](C)[C@H]1C2`, the “activity change, negative = cytotoxicity” value was -2.31% (inactive).

Consider `CN1CSC(=S)N(C)C1`, for which the “activity change, negative = cytotoxicity” value is -18.3% (inactive).

As for `Cc1cnc[nH]1`, the “activity change, negative = cytotoxicity” value was -8.15% (inactive).

Take `CCOC(=O)CC(SP(=O)(OC)OC)C(=O)OCC` (stereo not given): the “activity change, negative = cytotoxicity” value was 16.2% (inactive).

In the case of `CC(C)Br`, the “activity change, negative = cytotoxicity” value is 3.35% (inactive).

On to `ClC(Cl)C(Cl)Cl`, for which the “activity change, negative = cytotoxicity” value was -3.98% (inactive).

For the compound `Oc1cccc(Cl)c1`, the “activity change, negative = cytotoxicity” value is -0.175% (inactive).

On to `O=[N+]([O-])c1ccccc1CCl`, for which the “activity change, negative = cytotoxicity” value was -11.4% (inactive).

`O=S(=O)(O)F`: the “activity change, negative = cytotoxicity” value is -1.45% (inactive).

Regarding `C=COC(C)=O`, the “activity change, negative = cytotoxicity” value is 1.38% (inactive).

As for `CSSC`, the “activity change, negative = cytotoxicity” value is -12.7% (inactive).

As for `C(CCOCC1CO1)COCC1CO1` (stereo not given), the “activity change, negative = cytotoxicity” value was -2.67% (inactive).

With `Nc1ccc2ccccc2c1`, the “activity change, negative = cytotoxicity” value was -10.8% (inactive).

In the case of `CCOP(=O)(OCC)OCC`, the “activity change, negative = cytotoxicity” value is 1.34% (inactive).

With `CC(=O)NNc1ccccc1`, the “activity change, negative = cytotoxicity” value is -6.37% (inactive).

For the compound `Cc1ccc([N+](=O)[O-])cc1`, the “activity change, negative = cytotoxicity” value is 7.66% (inactive).

For the compound `Cc1ccc(N=C=O)cc1N=C=O`, the “activity change, negative = cytotoxicity” value was 3.83% (inactive).

On to `CC(C)(OOC(C)(C)c1ccccc1)c1ccccc1`, for which the “activity change, negative = cytotoxicity” value was 7.22% (inactive).

Regarding `O=C(O)C(Cl)Br` (stereo not given), the “activity change, negative = cytotoxicity” value was -2.91% (inactive).

For the compound `[O-][Cl+2]([O-])O`, the “activity change, negative = cytotoxicity” value is 12.7% (inactive).

For the compound `O=[N+]([O-])c1ccc2c3c(cccc13)CC2`, the “activity change, negative = cytotoxicity” value is -9.11% (inactive).

Turning to `CC12CC1(C)C(=O)N(c1cc(Cl)cc(Cl)c1)C2=O` (stereo not given), the “activity change, negative = cytotoxicity” value is 4.61% (inactive).

As to `O=C(O)CCl`, the “activity change, negative = cytotoxicity” value was 5.54% (inactive).

For the compound `ClC(Cl)c1ccccc1`, the “activity change, negative = cytotoxicity” value is 10.4% (inactive).

`Nn1cnnc1`: the “activity change, negative = cytotoxicity” value is 16.9% (inactive).

Regarding `C=CC(=O)OCC(CC)CCCC` (stereo not given), the “activity change, negative = cytotoxicity” value is 5.74% (inactive).

As to `CC(C)(C)c1ccccc1O`, the “activity change, negative = cytotoxicity” value is -4.15% (inactive).

In the case of `COc1cc(-c2ccc(N)c(OC)c2)ccc1N`, the “activity change, negative = cytotoxicity” value is -9.72% (inactive).

Regarding `CN(C)N=O`, the “activity change, negative = cytotoxicity” value is 11% (inactive).

For the compound `C[N+](=O)[O-]`, the “activity change, negative = cytotoxicity” value was 8.8% (inactive).

For the compound `CC(C)(Cl)[N+](=O)[O-]`, the “activity change, negative = cytotoxicity” value was 0.74% (inactive).

On to `c1ccc(N=NNc2ccccc2)cc1`, for which the “activity change, negative = cytotoxicity” value is -11.1% (inactive).

Regarding `N#CCCC#N`, the “activity change, negative = cytotoxicity” value is 9.85% (inactive).

On to `C=CCCl`, for which the “activity change, negative = cytotoxicity” value was 2.24% (inactive).

Regarding `c1ccc(P(c2ccccc2)c2ccccc2)cc1`, the “activity change, negative = cytotoxicity” value is -3.82% (inactive).
